Source: PubChem BioAssay (Tox21)
Inconclusive results are not listed. Entries that show only a call come without a potency. Active and inactive are the calls of the source. Unless noted, calls follow the shape of the full dose curve. Positions of bridges follow the written chain, without caps; N, C: chain ends. Non-standard residues stand in square brackets, D forms with d. Residues, ends and D or L forms follow the SMILES beside them. *: point of attachment. X1 = CC[C@@H](C)[C@@H](N)C1=N[C@H](C(=O)*)CS1; d(aIle) = CC[C@H](C)[C@@H](N)C(=O)O; dOrn = NCCC[C@@H](N)C(=O)O

Target: Estrogen receptor (Homo sapiens) (UniProt P03372)
Sequence (P03372 whole entry, looked up): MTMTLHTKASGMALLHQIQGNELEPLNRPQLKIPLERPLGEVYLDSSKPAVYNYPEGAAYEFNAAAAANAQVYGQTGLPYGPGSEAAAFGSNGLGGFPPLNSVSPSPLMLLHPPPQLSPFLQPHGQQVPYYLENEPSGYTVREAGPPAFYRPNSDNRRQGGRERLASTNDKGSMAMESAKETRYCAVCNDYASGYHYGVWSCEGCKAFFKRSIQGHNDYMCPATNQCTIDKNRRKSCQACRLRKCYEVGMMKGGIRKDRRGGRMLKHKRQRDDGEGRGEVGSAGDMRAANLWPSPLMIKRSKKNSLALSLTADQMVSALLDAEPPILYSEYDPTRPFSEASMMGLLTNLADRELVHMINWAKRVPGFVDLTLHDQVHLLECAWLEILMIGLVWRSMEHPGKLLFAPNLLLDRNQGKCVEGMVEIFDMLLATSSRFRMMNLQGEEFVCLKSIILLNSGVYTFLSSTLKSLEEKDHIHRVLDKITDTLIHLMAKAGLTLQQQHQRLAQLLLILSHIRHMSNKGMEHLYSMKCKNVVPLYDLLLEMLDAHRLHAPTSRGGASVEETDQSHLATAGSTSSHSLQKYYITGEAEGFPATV
Experiment: qHTS assay to identify small molecule antagonists of the estrogen receptor alpha (ER-alpha) signaling pathway (AID 743069; active = well fitted curve in the direction sought with a large enough effect in the signal ratio in the repeat runs, not every such curve was filed as active; the % refers to the signal ratio)
Conditions: HEK293 ER-alpha-UAS-bla, beta-lactamase ratio, antagonist mode; series mostly up to 69.4 µM
Summary of the method: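 In this cell-based reporter format, GripTite HEK293 cells harbouring ER-alpha-UAS-bla were grown overnight with 2% charcoal-stripped FBS, dosed with DMSO-dissolved compounds, then challenged with 17beta-estradiol. After 18 hr at 37C, beta-lactamase activity was detected by FRET fluorescence.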
For `CC(=O)O[C@H]1C[C@@H]2CC[C@@H]3[C@H](CC[C@@]4(C)[C@H]3C[C@H]([N+]3(C)CCCCC3)[C@@H]4OC(C)=O)[C@@]2(C)C[C@@H]1[N+]1(C)CCCCC1`, the Potency was “inactive”.
With `CCN(CC)CCOC[C@H]1O[C@@H](O)[C@H](OCCN(CC)CC)[C@@H](O)[C@@H]1O` the Potency was “inactive”.
With `CCOC(=O)COc1ccc2c(=O)cc(-c3ccccc3)oc2c1` the Potency was “inactive”.
In the case of `CC[C@@H](C)[C@H](N)C(=O)O`, the Potency is reported as “inactive”.
For `O=C1CC[C@@H](C(=O)N[C@H]2C[C@@H]2c2ccccc2)N1`, the Potency was “inactive”.
In the case of `CC(C)(C)C(=O)OCC(=O)[C@H]1CC[C@H]2[C@@H]3CCC4=CC(=O)CC[C@]4(C)[C@H]3CC[C@]12C`, the Potency is reported as “inactive”.
In the case of `NC[C@H]1O[C@H](O[C@H]2[C@H](O)[C@@H](O[C@H]3O[C@H](CO)[C@@H](O)[C@H](N)[C@H]3O)[C@H](N)C[C@@H]2N)[C@H](N)C[C@@H]1O`, the Potency is reported as “inactive”.
For `C/C(=C\C(=O)OCCCCCCCCC(=O)O)C[C@@H]1OC[C@H](C[C@@H]2O[C@H]2[C@@H](C)[C@H](C)O)[C@@H](O)[C@H]1O`, the Potency was “inactive”.
With `O=P(O)(O)C(O)(Cn1ccnc1)P(=O)(O)O` the Potency was “inactive”.
With `CCOc1ccc(S(=O)(=O)O)c2cccnc12` the Potency was “inactive”.
With `CC(=NCc1ccccc1)c1ccccc1O` the Potency was “inactive”.
In the case of `CC(=O)OCC(=O)[C@@]1(O)CC[C@H]2[C@@H]3CCC4=CC(=O)CC[C@]4(C)C3=CC[C@@]21C`, the Potency is reported as “inactive”.
With `O=C(O)/C=C/C(=O)Nc1ccc(S(=O)(=O)Nc2nccs2)cc1` the Potency was “inactive”.
With `O=C(O)c1cc2cc(Cc3cccnc3)ccc2o1` the Potency was “inactive”.
With `CC[C@@H](C)[C@@H](N)C1=N[C@H](C(=O)N[C@@H](CC(C)C)C(=O)N[C@@H](CCC(=O)O)C(=O)N[C@@H](C(=O)N[C@@H]2CCCCNC(=O)[C@@H](CC(N)=O)NC(=O)[C@@H](CC(=O)O)NC(=O)[C@@H](Cc3cnc[nH]3)NC(=O)[C@@H](Cc3ccccc3)NC(=O)[C@@H]([C@H](C)CC)NC(=O)[C@@H](CCCN)NC2=O)[C@@H](C)CC)CS1` (X1-LE[d(aIle)][dK][dOrn][dI][dF][dH][dD][dN]; lactam 4-C) the Potency was “inactive”.
In the case of `COc1ccc(/C=N/NC(=O)c2ccncc2)c(C(=O)O)c1OC`, the Potency is reported as “inactive”.
For `O=C1CCC(c2ccc(-n3ccnc3)cc2)=NN1`, the Potency was “inactive”.
For `Cc1cnc(C(=O)O)c[n+]1[O-]`, the Potency was “inactive”.
With `NCC(O)CC(=O)O` (stereo unspecified) the Potency was “inactive”.
With `O=C(N[C@H](CO)[C@H](O)c1ccc([N+](=O)[O-])cc1)C(Cl)Cl` the Potency was “inactive”.
In the case of `O=C(CCCN1CCN2CCCC2C1)c1ccc(F)cc1` (stereo unspecified), the Potency is reported as “inactive”.
In the case of `Nc1nc(/C(=C/CC(=O)O)C(=O)N[C@@H]2C(=O)N3C(C(=O)O)=CCS[C@H]23)cs1`, the Potency is reported as “inactive”.
In the case of `O=C1c2ccccc2CN2C(=O)c3ccccc3CN12`, the Potency is reported as “inactive”.

Test system: not listed separately
Experiment: qHTS assay to identify small molecule antagonists of the estrogen receptor alpha (ER-alpha) signaling pathway - cell viability counter screen (AID 743074); also: nearly all actives have a fitted effect of over 45% in size; also: potency is read from the fitted curve at half-maximal effect
Conditions: ERalpha-bla HEK293 viability, CellTiter-Glo luminescence, 18 h; series mostly up to 69.4 µM
For `CCN(CC)CC#CCOC(=O)C(O)(c1ccccc1)C1CCCCC1` (stereo unspecified), the Potency was “inactive”.
For `CCN(CC)CCOC[C@H]1O[C@@H](O)[C@H](OCCN(CC)CC)[C@@H](O)[C@@H]1O`, the Potency was “inactive”.
In the case of `CN=C(N)NCCC[C@H](N)C(=O)O`, the Potency is reported as “inactive”.
For `CSCC[C@H](NC(=O)[C@H](Cc1ccc(OS(=O)(=O)O)cc1)NC(=O)[C@@H](N)CC(=O)O)C(=O)NCC(=O)N[C@@H](Cc1c[nH]c2ccccc12)C(=O)N[C@@H](CCSC)C(=O)N[C@@H](CC(=O)O)C(=O)N[C@@H](Cc1ccccc1)C(N)=O`, the Potency was “inactive”.
In the case of `CCOC(=O)COc1ccc2c(=O)cc(-c3ccccc3)oc2c1`, the Potency is reported as “inactive”.
In the case of `CC[C@@H](C)[C@H](N)C(=O)O`, the Potency is reported as “inactive”.
With `CCCCCCCCCCCC[n+]1ccc2ccccc2c1` the Potency was 2.13 µM (active).
With `O=C1CC[C@@H](C(=O)N[C@H]2C[C@@H]2c2ccccc2)N1` the Potency was “inactive”.
In the case of `CC(C)(S)C(=O)N[C@@H](CS)C(=O)O`, the Potency is reported as “inactive”.
With `CC(C)(C)C(=O)OCC(=O)[C@H]1CC[C@H]2[C@@H]3CCC4=CC(=O)CC[C@]4(C)[C@H]3CC[C@]12C` the Potency was “inactive”.
In the case of `NC[C@H]1O[C@H](O[C@H]2[C@H](O)[C@@H](O[C@H]3O[C@H](CO)[C@@H](O)[C@H](N)[C@H]3O)[C@H](N)C[C@@H]2N)[C@H](N)C[C@@H]1O`, the Potency is reported as “inactive”.
With `C/C(=C\C(=O)OCCCCCCCCC(=O)O)C[C@@H]1OC[C@H](C[C@@H]2O[C@H]2[C@@H](C)[C@H](C)O)[C@@H](O)[C@H]1O` the Potency was “inactive”.
With `O=P(O)(O)C(O)(Cn1ccnc1)P(=O)(O)O` the Potency was “inactive”.
In the case of `CCOc1ccc(S(=O)(=O)O)c2cccnc12`, the Potency is reported as “inactive”.
With `FC(F)(F)COCC(F)(F)F` the Potency was “inactive”.
With `CC(=NCc1ccccc1)c1ccccc1O` the Potency was “inactive”.
For `CC(=O)OCC(=O)[C@@]1(O)CC[C@H]2[C@@H]3CCC4=CC(=O)CC[C@]4(C)C3=CC[C@@]21C`, the Potency was “inactive”.
With `O=C(O)/C=C/C(=O)Nc1ccc(S(=O)(=O)Nc2nccs2)cc1` the Potency was “inactive”.
In the case of `Cc1onc(-c2c(F)cccc2Cl)c1C(=O)N[C@@H]1C(=O)N2[C@@H]1SC(C)(C)[C@@H]2C(=O)O`, the Potency is reported as “inactive”.
For `O=C(O)c1cc2cc(Cc3cccnc3)ccc2o1`, the Potency was “inactive”.
For `CC[C@@H](C)[C@@H](N)C1=N[C@H](C(=O)N[C@@H](CC(C)C)C(=O)N[C@@H](CCC(=O)O)C(=O)N[C@@H](C(=O)N[C@@H]2CCCCNC(=O)[C@@H](CC(N)=O)NC(=O)[C@@H](CC(=O)O)NC(=O)[C@@H](Cc3cnc[nH]3)NC(=O)[C@@H](Cc3ccccc3)NC(=O)[C@@H]([C@H](C)CC)NC(=O)[C@@H](CCCN)NC2=O)[C@@H](C)CC)CS1` (X1-LE[d(aIle)][dK][dOrn][dI][dF][dH][dD][dN]; lactam 4-C), the Potency was “inactive”.
In the case of `NC(=O)[C@H]1O[C@@H](O)[C@H](O)[C@@H](O)[C@@H]1O`, the Potency is reported as “inactive”.
For `CC(C)C[C@H](NC(=O)[C@@H](COC(C)(C)C)NC(=O)[C@H](Cc1ccc(O)cc1)NC(=O)[C@H](CO)NC(=O)[C@H](Cc1c[nH]c2ccccc12)NC(=O)[C@H](Cc1cnc[nH]1)NC(=O)[C@@H]1CCC(=O)N1)C(=O)N[C@@H](CCCN=C(N)N)C(=O)N1CCC[C@H]1C(=O)NNC(N)=O`, the Potency was “inactive”.
With `Cc1c(N)nc([C@H](CC(N)=O)NC[C@H](N)C(N)=O)nc1C(=O)N[C@H](C(=O)N[C@H](C)[C@@H](O)[C@H](C)C(=O)N[C@H](C(=O)NCCc1nc(-c2nc(C(=O)NCCCCN=C(N)N)cs2)cs1)[C@@H](C)O)[C@@H](O[C@@H]1O[C@@H](CO)[C@@H](O)[C@H](O)[C@@H]1O[C@H]1O[C@H](CO)[C@@H](O)[C@H](OC(N)=O)[C@@H]1O)c1cnc[nH]1` the Potency was “inactive”.
For `NC(N)=NCCCCN=C(N)N`, the Potency was “inactive”.
With `COc1ccc(/C=N/NC(=O)c2ccncc2)c(C(=O)O)c1OC` the Potency was “inactive”.
For `Cc1cnc(C(=O)O)c[n+]1[O-]`, the Potency was “inactive”.
For `COc1c(Br)cc(Br)c(C)c1Br`, the Potency was “inactive”.
For `NCC(O)CC(=O)O` (stereo unspecified), the Potency was “inactive”.
For `O=C(N[C@H](CO)[C@H](O)c1ccc([N+](=O)[O-])cc1)C(Cl)Cl`, the Potency was “inactive”.
With `O=C(CCCN1CCN2CCCC2C1)c1ccc(F)cc1` (stereo unspecified) the Potency was “inactive”.
In the case of `Nc1nc(/C(=C/CC(=O)O)C(=O)N[C@@H]2C(=O)N3C(C(=O)O)=CCS[C@H]23)cs1`, the Potency is reported as “inactive”.
For `O=C1c2ccccc2CN2C(=O)c3ccccc3CN12`, the Potency was “inactive”.
